# High-throughput results from PubChem BioAssay.
# NOMO-1 viab – STK33 inhibitor candidate reducing NOMO-1 cell viability | NOMO-1 AML viability, CellTiter-Glo luminescence, 72 h | inhibition, % (test concentration not listed) | 37,000 compounds, 7.5% hits; in the data active means inhibition above about 80%; inconclusive means no clear call, values can overlap the other calls
# MITF inhib – blocks MITF activity; inhibition, % (concentration not given with the values); TRPM1 promoter luciferase, luminescence, 24 h; 37,000 compounds, 0.28% hits; AID 2240; in the data active means inhibition above about 85%; inconclusive means no clear call, values can overlap the other calls; inactive means below about 68%;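 further: human melanocyte line stably carrying TRPM1 promoter luciferase reporter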
# Hedgehog inh – blocks Sonic Hedgehog signaling | Shh-LIGHT2 Gli-luciferase reporter, 30 h | inhibition, % (concentration not given with the values) | 22,000 compounds, 2.1% hits | AID 2313;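 active means mean inhibition across valid replicates above about 65%, limit read from the data; inconclusive means mean under the limit, yet half or more replicates past it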;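 further: pathway switched on by Shh-conditioned medium diluted 1 in 25 in low serum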
# Numbers stand for hits; . = inactive; ? = inconclusive; / = no result given; ! = not active in a repeat. Most compounds without a hit are left out; they make up all but 7.9% or so of the library.
SMILES,NOMO-1 viab,MITF inhib,Hedgehog inh
C[C@H]1CN([C@@H](C)CO)C(=O)c2cc(NC(=O)C3CCCCC3)ccc2O[C@H]1CN(C)Cc1ccc(Oc2ccccc2)cc1,.,.,.
C[C@H]1CN([C@@H](C)CO)C(=O)c2cc(NS(=O)(=O)c3ccc(F)cc3)ccc2O[C@@H]1CN(C)Cc1ccc(C(F)(F)F)cc1,.,.,.
CCCc1cc(=O)[nH]c(Nc2nc(C)c3cc(OC)ccc3n2)n1,.,.,/
C[C@H](CO)N1C[C@H](C)[C@@H](CN(C)Cc2ccc(Oc3ccccc3)cc2)Oc2ccc(NC(=O)Nc3ccc4c(c3)OCO4)cc2C1=O,.,.,/
C=C(C(=O)O[C@H]1C/C=C(/C)C[C@H](O)[C@H]2[C@H](C)C(=O)O[C@@H]2/C=C\1C)[C@@H]1CCC(=C)[C@@H]2C[C@H](O[C@@H]3O[C@H](COC(=O)CC(=O)O)[C@@H](O)[C@H](O)[C@H]3O)C(=C)[C@@H]2C1,104.7,.,.
C#C[C@]1(O)CC[C@H]2[C@@H]3CCc4cc(OC)ccc4[C@H]3CC[C@@]21C,.,.,.
COc1ccc(CN2C(=O)C(O)(CC(=O)c3ccc(C)s3)c3ccccc32)cc1OC (stereo not given),114,.,/
O=C(COc1cc(O)c2c(=O)c3ccccc3oc2c1)c1ccc(Br)cc1,.,.,/
COc1ccc(S(=O)(=O)N(C)CC(=O)Nc2cc(C)ccc2C)cc1C,.,.,/
CCc1ccc(NC(=O)Cn2c(-c3nonc3N)nc3ccccc32)cc1,.,.,/
Cc1ccc(S(=O)(=O)Nc2ccc3c(c2)CC(=O)N([C@@H](C)CO)C[C@@H](C)[C@@H](CN(C)Cc2ccc(C(F)(F)F)cc2)O3)cc1,83.8,.,.
CCOC(=O)c1cnc2c(C)c(C)ccc2c1NCCN(C)C,.,.,/
C[C@H]1CN([C@@H](C)CO)C(=O)c2cc(NC(=O)Nc3ccccc3)ccc2O[C@H]1CN(C)CC1CCCCC1,.,.,/
C[C@@H]1CN([C@@H](C)CO)C(=O)c2cccc(NC(=O)c3nc4ccccc4s3)c2O[C@@H]1CN(C)S(=O)(=O)c1ccc(Cl)cc1,113,.,.
C[C@@H]1CN([C@@H](C)CO)C(=O)c2cc(NS(=O)(=O)c3ccc(Cl)cc3)ccc2O[C@@H]1CN(C)Cc1ccc(Oc2ccccc2)cc1,114,.,/
CCCN(Cc1cc2cccc(C)c2[nH]c1=O)S(=O)(=O)c1ccccc1,.,.,/
C[C@H]1CN([C@@H](C)CO)C(=O)Cc2cc(NS(=O)(=O)c3ccccc3)ccc2O[C@@H]1CN(C)Cc1ccccc1,.,.,.
COc1ccc(OC)c(NS(=O)(=O)c2cc(OC)ccc2OC)c1,.,.,/
OCCN1CCN(CCCN2c3ccccc3Sc3ccc(C(F)(F)F)cc32)CC1,119!,.,?
CC1(C)CC(=O)C=C(Sc2nc3ccccc3o2)C1,120,.,87
Cc1ccc(-n2c(C)nnc2SCC(=O)Nc2ccc(Br)c(C)c2)cc1C,.,.,/
C[C@@H]1CN([C@H](C)CO)C(=O)Cc2cc(NC(=O)Nc3ccc(C(F)(F)F)cc3)ccc2O[C@H]1CN(C)Cc1ccncc1,.,.,.
CC(C)NC(=O)N(C)C[C@@H]1Oc2ccc(NC(=O)c3ccncc3)cc2C(=O)N([C@H](C)CO)C[C@H]1C,.,.,.
C[C@@H]1CN([C@H](C)CO)C(=O)Cc2cc(NC(=O)NC3CCCCC3)ccc2O[C@@H]1CN(C)Cc1ccc(C(F)(F)F)cc1,108.9,.,.
C[C@@H]1CN([C@@H](C)CO)C(=O)c2cccc(NC(=O)Nc3ccc(F)cc3)c2O[C@H]1CN(C)Cc1ccccc1,102,.,.
C[C@H]1CN([C@@H](C)CO)C(=O)c2cc(NC(=O)CCC(F)(F)F)ccc2O[C@H]1CN(C)C,.,.,.
C=C[C@@]1(C)CCC2=C([C@H]1OC(C)=O)[C@H](OC(C)=O)CC1[C@](C)(C(=O)OC)CC[C@H](OC(C)=O)[C@]21C (stereo not given in full),.,.,.
CSc1nc(C)cc(OCC(=O)Nc2ccc(Cl)cc2)n1,.,.,/
COc1ccc(S(=O)(=O)Nc2cccc3c2O[C@H](CN(C)S(=O)(=O)c2ccc(F)cc2)[C@H](C)CN([C@@H](C)CO)C3=O)cc1,.,.,.
C[C@H](CO)N1C[C@H](C)[C@@H](CN(C)Cc2ccncc2)Oc2ccc(NC(=O)Nc3ccc(C(F)(F)F)cc3)cc2C1=O,.,.,.
